Measured values as given in PubChem BioAssay (NCATS).
Inconclusive results are not listed. Unless noted, the call rests on the fitted dose curve; in most records, active means well fitted curve in either direction with a large enough effect (not every such curve was filed as active); inconclusive means small, poorly fitted or top-dose-only effect, or another doubt; inactive means flat fitted curve, though single readings scatter.

How the values were obtained:
[1] = AP1 Signaling Pathway (AID 357); details: ME-180 AP-1-bla reporter, EGF-induced, beta-lactamase ratio, 5 h; at 17.2 µM (top of the series) unless noted;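 further: ME-180 reporter cells stimulated with EGF at its EC50 level; on the % scale 0 is the no-effect control and ±100 the full control effect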
Outline: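 First, ME-180 AP-1-bla cells were cultured overnight at 37 °C in low-serum Opti-MEM. Next, titrated compounds with EC50 EGF were incubated 5 hours. Finally, CCF4 was added for 2.5 hours and the 460/530 nm ratio recorded.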

[2] = NFAT Signaling Pathway (AID 444); details: Jurkat NFAT-bla M1, carbachol, beta-lactamase ratio, 5 h; at 17.2 µM (top of the series) unless noted;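 further: carbachol stimulus at about its EC50 of 1 µM final; on the % scale 0 is the no-effect control and ±100 the full control effect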
Outline: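 Read-out: CCF4 FRET ratio (460 nm/530 nm) after 1 h RT dye loading, used for %activity and AC50 from titration series. Cells: Jurkat NFAT-β-lactamase/M1 line, treated with compound plus 1 uM carbachol for 5 h, 37 °C.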

[3] = Stat Signaling Pathway (AID 446); details: ME-180 SIE beta-lactamase reporter, IL-6 stimulated, 5 h; at 17.2 µM (top of the series) unless noted;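 further: ME-180 cervical cancer cells given 40 pM IL-6 alongside compound; SIE-controlled beta-lactamase reporter measured as 460/530 nm FRET emission ratio; on the % scale 0 is the no-effect control and ±100 the full control effect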
Outline: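 Screening format detects activators and inhibitors alike: ME-180 SIE-bla cells stimulated at 40 pM IL-6 for 5 hrs with compound, then dual-emission beta-lactamase read at 405 nm excitation.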

[4] = molecular target: Glucocorticoid receptor (Homo sapiens) (UniProt P04150); test: GR-GFP Redistribution (AID 450;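 active means compounds whose dose series gives a full or clear partial fitted curve of increased nuclear translocation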; further: potency means the concentration at half of the fitted maximal effect)
Chain of Glucocorticoid receptor (Homo sapiens) (P04150 whole entry, looked up): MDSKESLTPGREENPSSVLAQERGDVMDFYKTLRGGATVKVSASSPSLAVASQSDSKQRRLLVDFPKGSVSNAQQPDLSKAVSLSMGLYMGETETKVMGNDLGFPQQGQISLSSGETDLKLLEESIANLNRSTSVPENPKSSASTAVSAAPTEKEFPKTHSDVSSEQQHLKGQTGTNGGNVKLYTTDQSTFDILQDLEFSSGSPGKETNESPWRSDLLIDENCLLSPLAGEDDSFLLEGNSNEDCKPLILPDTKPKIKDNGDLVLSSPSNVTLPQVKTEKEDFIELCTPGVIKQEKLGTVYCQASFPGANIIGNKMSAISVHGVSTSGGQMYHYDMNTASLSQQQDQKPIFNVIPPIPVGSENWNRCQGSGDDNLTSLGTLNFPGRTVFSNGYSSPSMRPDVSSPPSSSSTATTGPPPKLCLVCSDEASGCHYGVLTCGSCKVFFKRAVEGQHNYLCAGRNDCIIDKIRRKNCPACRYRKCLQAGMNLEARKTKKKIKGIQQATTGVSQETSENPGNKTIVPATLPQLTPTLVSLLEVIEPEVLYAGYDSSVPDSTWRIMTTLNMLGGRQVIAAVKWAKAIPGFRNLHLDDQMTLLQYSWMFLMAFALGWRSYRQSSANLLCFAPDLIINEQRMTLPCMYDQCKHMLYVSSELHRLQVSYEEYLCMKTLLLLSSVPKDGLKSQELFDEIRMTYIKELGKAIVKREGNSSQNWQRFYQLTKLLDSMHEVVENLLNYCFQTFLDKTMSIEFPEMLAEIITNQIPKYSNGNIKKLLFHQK

CC1CN(C2CCN(S(=O)(=O)c3ccc4ccccc4c3)CC2)CC(C)O1 (stereo not given)
inactive: activity change, negative = inhibition [1] -3.99% | activity change, negative = inhibition [2] -12.1% | activity, negative = inhibition [3] -8.2% | Potency [4] > 20.6 µM

COc1cccc(C2C(C#N)=C(N)Oc3cc(C)[nH]c(=O)c32)c1OC (stereo not given)
inactive: activity change, negative = inhibition [1] -18.5% | activity change, negative = inhibition [2] 0.0621% | activity, negative = inhibition [3] -3.84% | Potency [4] > 20.6 µM

C=CCN=C(NC#N)SCCc1ccccc1
inactive: activity change, negative = inhibition [1] -4.76% | activity change, negative = inhibition [2] 7.9% | activity, negative = inhibition [3] 5.61% | Potency [4] > 20.6 µM

COC(=O)CSc1ncnc2c1sc1nc(-c3ccco3)c3c(c12)CC(C)(C)OC3
inactive: activity change, negative = inhibition [1] -2.46% | activity change, negative = inhibition [2] -26.7% | activity, negative = inhibition [3] -10.8% | Potency [4] > 20.6 µM

COC(=O)c1ccc(Cn2c(O)c(N=O)c3ccccc32)o1
inactive: activity change, negative = inhibition [1] -14.4% | activity change, negative = inhibition [2] 18.3% | activity, negative = inhibition [3] 3.14% | Potency [4] > 20.6 µM

Cn1nnnc1-c1cc(Br)ccc1NC(=O)c1ccccc1
inactive: activity change, negative = inhibition [1] 28.6% | activity change, negative = inhibition [2] -1.05% | activity, negative = inhibition [3] 24.3% | Potency [4] > 20.6 µM

CCCCOC(=O)Nc1ccc(S(=O)(=O)Nc2nc(C)cc(C)n2)cc1
inactive: activity change, negative = inhibition [1] -5.25% | activity change, negative = inhibition [2] -8.58% | activity, negative = inhibition [3] -5.4% | Potency [4] > 20.6 µM

CC(C)Cc1nc(N2CCOCC2)c(C#N)c2c1COC(C)(C)C2
inactive: activity change, negative = inhibition [1] 0.834% | activity change, negative = inhibition [2] -9.76% | activity, negative = inhibition [3] 4.57% | Potency [4] > 20.6 µM

Cn1c(=O)c2c(nc(NCc3ccc4c(c3)OCO4)n2Cc2ccccc2F)n(C)c1=O
inactive: activity change, negative = inhibition [1] -24.1% | activity change, negative = inhibition [2] -14% | activity, negative = inhibition [3] -25.4% | Potency [4] > 20.6 µM

CCOC(=O)CSc1nc(N(C)C)nc(N(C)C#N)n1
inactive: activity change, negative = inhibition [1] 4.52% | activity change, negative = inhibition [2] -3.44% | activity, negative = inhibition [3] -0.469% | Potency [4] > 20.6 µM

CCCCCSc1nc(O)cc(=O)[nH]1
inactive: activity change, negative = inhibition [1] -9.05% | activity change, negative = inhibition [2] 11.4% | activity, negative = inhibition [3] -6.56% | Potency [4] > 20.6 µM

c1ccc(-c2nn3c(C4CCCCC4)nnc3s2)cc1
inactive: activity change, negative = inhibition [1] -19.5% | activity change, negative = inhibition [2] -5.79% | activity, negative = inhibition [3] 18.2% | Potency [4] > 20.6 µM

Cc1ccc(-c2nnc(-c3cccc(Br)c3)o2)cc1
inactive: activity change, negative = inhibition [1] 14.2% | activity change, negative = inhibition [2] -11.6% | activity, negative = inhibition [3] 12.4% | Potency [4] > 20.6 µM

COc1ccc(-n2ncc3c(N4CCC(C(N)=O)CC4)ncnc32)cc1
inactive: activity change, negative = inhibition [1] -0.0678% | activity change, negative = inhibition [2] 6% | activity, negative = inhibition [3] -1.03% | Potency [4] > 20.6 µM

CCOC(=O)c1[nH]c2ccccc2c1NC(=O)CN(C)C
inactive: activity change, negative = inhibition [1] 1.77% | activity change, negative = inhibition [2] -6.47% | activity, negative = inhibition [3] 1.63% | Potency [4] > 20.6 µM

c1ccc(SCc2nc3ccccc3[nH]2)nc1
inactive: activity change, negative = inhibition [1] -0.127% | activity change, negative = inhibition [2] 6.97% | activity, negative = inhibition [3] 8.86% | Potency [4] > 20.6 µM

CCOC(=O)c1c(C)n(C)c2ccc(OC)c(NC(=O)CN3CCSCC3)c12
inactive: activity change, negative = inhibition [1] -2.27% | activity change, negative = inhibition [2] -0.789% | activity, negative = inhibition [3] -8.37% | Potency [4] > 20.6 µM

CCSc1nnc(NC(=O)NCC(F)(F)F)s1
inactive: activity change, negative = inhibition [1] 7.55% | activity change, negative = inhibition [2] 2.76% | activity, negative = inhibition [3] 16.4% | Potency [4] > 20.6 µM

CC(=O)C1=C(O)C(=O)N(c2cccc(C(=O)O)c2)C1c1ccc(F)cc1 (stereo not given)
inactive: activity change, negative = inhibition [1] 15.1% | activity change, negative = inhibition [2] 2.04% | activity, negative = inhibition [3] 4.06% | Potency [4] > 20.6 µM

O=C(Oc1ccccc1N1C(=O)CCC1=O)c1ccco1
inactive: activity change, negative = inhibition [1] 11.4% | activity change, negative = inhibition [2] 8.69% | activity, negative = inhibition [3] 1.19% | Potency [4] > 20.6 µM

CCN(CC)CCN1C(=O)C(=O)/C(=C(/O)c2c(C)[nH]c(C(=O)OC)c2C)C1c1cccc(OC)c1 (stereo not given)
inactive: activity change, negative = inhibition [1] 1.88% | activity change, negative = inhibition [2] 3.77% | activity, negative = inhibition [3] 5.49% | Potency [4] > 20.6 µM

CCc1nnc(NC(=O)c2c(O)c3c([nH]c2=O)CCCC3)s1
inactive: activity change, negative = inhibition [1] -9.97% | activity change, negative = inhibition [2] 15.9% | activity, negative = inhibition [3] 4.12% | Potency [4] > 20.6 µM

COCCNc1oc(-c2ccc(F)cc2)nc1C#N
inactive: activity change, negative = inhibition [1] -13.6% | activity change, negative = inhibition [2] 7.25% | activity, negative = inhibition [3] -2.97% | Potency [4] > 20.6 µM

O=C(NCCO)C1(c2ccccc2)CCCC1
inactive: activity change, negative = inhibition [1] 15.9% | activity change, negative = inhibition [2] -7.5% | activity, negative = inhibition [3] 2.26% | Potency [4] > 20.6 µM

CCOc1nc(-c2ccncc2)nc2ccccc12
inactive: activity change, negative = inhibition [1] -12% | activity change, negative = inhibition [2] 2.73% | activity, negative = inhibition [3] -6.2% | Potency [4] > 20.6 µM
